Tgondii IFNg: T. gondii growth inhibition with IFN-gamma, primary screen, cell-based. Toxoplasma gondii growth in IFN-gamma-treated host cells; active compounds read low. AID 1259416, 2018. activity change, negative = inhibition, % (no concentration beside the values). actives 3.8% (n = 69,000); in the data active = activity change below about -70%, passing the limit was not always enough;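 also: host cells are HeLa cells infected with Toxoplasma gondii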
* marks the source's active call; other numbers are inactive results; i = inactive; ! = not active in a repeat. Shown is part of a subset that was picked to be rich in hits.

SMILES	Tgondii IFNg
COCC(=O)N1CCc2c([nH]c3ccccc23)C1c1ccc(Cl)cc1 (configuration not stated)	-16
Cc1nc(NC(=O)c2cnccn2)ccc1Br	455
COc1ccc(-c2nc(N)nc3c2CN(CC2CC=CCC2)C3)cc1 (configuration not stated)	-5
COc1cccc(S(=O)(=O)N(C)C[C@@H]2OCc3ccccc3-c3c(n(C)c4ccccc34)C(=O)N([C@H](C)CO)C[C@@H]2C)c1	-57
CCOC(=O)c1c(Sc2ccccc2)cnn1C(=O)Nc1cccc(Cl)c1	-79*
Cc1oc(-c2cccc(Cl)c2)nc1CN1CCSCC1	11
C[C@@H]1CCCCO[C@@H](CN(C)C(=O)c2ccncc2)[C@@H](C)CN([C@H](C)CO)C(=O)c2cc(NS(=O)(=O)c3cccs3)ccc2O1	12
CC1CCN(c2ncnc3c2cnn3CC(=O)Nc2ccccc2F)CC1	237
O[C@H]1CCN(Cc2nccs2)[C@@H]1Cc1cccnc1	5
COc1ccc(-c2nc(CCNC(=O)c3cccs3)cs2)cc1OC	i
OC(CCCc1ccccc1)(c1ccc(Cl)cc1)c1ccc(Cl)cc1	-80*
O=C(c1csc(-c2ccc(N3CCCC3)nc2)n1)N1CCC2(CC1)OCCO2	41
CN(Cc1ccc2c(c1)OCO2)Cc1cc(-c2ccccc2)no1	2
N#CCC(=O)NCc1ccc(F)cc1F	-25
COc1cccc(-n2cc(CN(C)Cc3cc(F)ccc3F)cn2)c1	11
Cc1noc(C)c1NC(=O)Nc1ccc2c(c1)C(=O)N([C@H](C)CO)C[C@H](C)[C@@H](CN(C)S(=O)(=O)c1cccs1)OCCCC[C@@H](C)O2	157
Cc1ccc(C(C)(C)C(=O)N2CCC(c3ccc(C(=O)Nc4nccs4)cn3)CC2)cc1	-9
CC(C)CNc1nc2c(cc1C(=O)N(C)C)CCN(CCc1ccccc1)CC2	-50
COc1ccc(C(=O)Nc2ccc(-c3nc(-c4ccccc4)co3)cc2)cc1OC	8
CCS(=O)(=O)N1CCC2(CC1)CC(OC)CO2 (configuration not stated)	-85*
O=C(C1CC1)N1CCC(F)(F)C2(CCN(c3cnccn3)C2)C1 (configuration not stated)	1
NCC1Cc2c(ccc3cc(-c4ccncc4)ccc23)O1 (configuration not stated)	-86*
CCOC(=O)c1c(NC2CCCC2)c2cccc(C)c2[nH]c1=O	-28
FC(F)(F)c1cc(N/N=C2/CCSc3sccc32)cc(C(F)(F)F)c1	-103*
Cc1nc([C@H]2C[C@@H]3CCN(C(=O)c4cnoc4C)C[C@@H]3O2)n[nH]1	3
SMILES	Tgondii IFNg
CC(C)n1cnc2c(-c3ccccc3)nc(C3CCN(S(=O)(=O)C4CC4)CC3)cc21	-19
CCOc1cccc(C2c3[nH]c4ccccc4c3CCN2C(=O)c2cccs2)c1 (configuration not stated)	i
CCSC[C@H](N)C(=O)N1CCC(c2nn(C)c(=O)n2-c2ccccc2)CC1	-4
CC(=O)N(C)Cc1nc2ccccc2n1CCCCOc1ccccc1Cl	-40
COc1ccc(CCN(C)C2CCCN(c3ccnc(N)n3)C2)cc1OC (configuration not stated)	-2
Cc1cccc(Nc2nc(C(=O)Nc3c(C)cccc3C)nc3ccccc23)c1	-70*
NC(=S)NN=C1Cc2ccccc2C1	68
O=C(Nc1cnn(Cc2cccc(F)c2)c1)C1OCCc2ccccc21 (configuration not stated)	-97*
Cc1ccc(S(=O)(=O)N2CC3CCC2C3Oc2ccccn2)cc1 (configuration not stated)	-36
COc1ccc(Cl)cc1NC(=O)N1CCC(c2nc(C(=O)N(C)C)c(C)o2)CC1	13
CC(=O)O[C@H]1C[C@@H](O)C(C)(C)C2C[C@@H](OC(C)=O)[C@]3(C)C(CC[C@@]4(C)[C@H](c5ccoc5)OC(=O)C5OC543)[C@]21C (some centres not stated)	18
Cc1nc(C)n(CCNC(=O)c2cn(-c3ccccc3)nn2)n1	7
COc1cc2cc(C)c(SCC(=O)N3CC(=O)Nc4ccccc43)nc2cc1OC	9
Cc1ccc(C2c3[nH]c4ccccc4c3CCN2C(=O)c2ccccc2)cc1 (configuration not stated)	i
COC(=O)c1c(NCc2ccccc2)c2cccc(Cl)c2[nH]c1=O	-55
Cc1ccc(NC(=O)c2nc(Nc3ccccc3)c3ccccc3n2)c(C)c1	-41
Cc1ccc(S(=O)(=O)Nc2ccc3c(c2)C(=O)N([C@@H](C)CO)C[C@H](C)[C@H](CN(C)S(=O)(=O)c2cccs2)OCCCC[C@@H](C)O3)cc1	-99*
C=C1c2cccc(O)c2C(=O)C2C(=O)[C@]3(O)C(=O)C(C(N)=O)C(=O)[C@@H](N(C)C)[C@@H]3[C@@H](O)[C@H]12 (some centres not stated)	-72*!
C[C@@H]1CN([C@@H](C)CO)C(=O)CCCn2nncc2CO[C@H]1CN(C)C(=O)c1ccc(N2CCN(C)CC2)cc1	-87*
Cc1cnn(Cc2nc(-c3ccc(NC(=O)c4ccc(C#N)cc4)cc3)oc2C)c1	-52
CCn1ncnc1CN(Cc1ccncc1)Cc1ccc(F)cc1	-2
CO[C@H]1CN(Cc2c(C)ccc3ncccc23)CC[C@H]1N	1
Cc1nc(CCNc2nc(-c3cccnc3)nc3c2CCNC3)sc1C	136
CCc1ncc2c(n1)CN(C(=O)c1cccc(OC)c1C)C2	2

Screens as filed in PubChem.
